# Most compounds without a hit are left out; they make up all but 3.6% or so of the library.
# TGFb inhibitor – inhibitors of TGF-b signaling; HepG2 CAGA-GFP TGF-b/SMAD3 reporter, GFP fluorescence, 18 h; TGF-beta stimulated, 500 pg/mL final; Potency, µM (highest dose often 46.1 µM), without a hit: top-dose activity, negative = inhibition, actives largely listed as inhibitors; hit rate 1.2% among 410,000; further: on the % scale 0 is the no-effect control and ±100 the full control effect; nearly all actives have a fitted effect of over 65% in size
#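 Cell-based qHTS in HEPG2 carrying a CAGA-GFP Smad reporter; compounds added before 500 pg/mL final TGF-beta, 18 h incubation at 37 degrees C, GFP fluorescence quantified per cell by imaging cytometry.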
# Nrf2 inh – Nrf2 pathway inhibition. hit rate 2.1% among 360,000. A549 ARE-Fluc reporter, luciferase luminescence, 18-24 h. Potency, µM (titrated, usually from 46 µM), for inactives: at the highest dose activity change, negative = inhibition, usual class: inhibitors; further: on the % scale 0 is the no-effect control and ±100 the full control effect; nearly all actives have a fitted effect of over 60% in size
#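 Reporter: ARE-Fluc in A549. Exposure: 18-24 h, 37 °C, 5% CO2, 5% FBS OPTI-MEM. Readouts: fluorescent cytotoxicity (CellTiter-Fluor), then luminescent Nrf2 signal after BugLite.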
# A549 tox – counter-screen for Nrf2 inhibitors: cytotoxicity in A549 cells; Potency, µM (titrated, usually from 46 µM), inactives show top-dose activity change, negative = cytotoxicity, usual class: inhibitors; AID 504648; hit rate 0.16% among 390,000; A549 ARE-Fluc cells, CellTiter-Fluor viability, 18-24 h; further: on the % scale 0 is the no-effect control and ±100 the full control effect
#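 A549 ARE_Fluc cells in 5% FBS OPTI-MEM were exposed to compounds in concentration-response for 18-24 h at 37 deg C. Viability was read by CellTiter-Fluor fluorescence (Ex 405/Em 525) after 30 min, before the luciferase read.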
# HepG2 viability – HepG2 cytotoxicity, counter-screen for TGF-b inhibitors; Potency, µM (titrated, usually from 46.1 µM), for inactives: at the top dose activity change, negative = cytotoxicity, hits mostly cytotoxic; HepG2 CAGA-GFP viability, ATP luminescence, 18 h; AID 588856; hit rate 0.76% among 410,000
#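 CellTiter-Glo luminescence gave cytotoxicity after 18 hours at 37 degrees C. The cells were HepG2 CAGA-GFP in 1% FBS DMEM, stimulated with 500 pg/mL TGF-beta after compound addition. %Activity was normalised to no-cell wells (complete cell-killing) and DMSO (no toxicity), and curves were fitted and classified.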
# Nrf2 activator – activates Nrf2 signaling; AREc32 ARE-luciferase reporter (MCF7-derived line), luminescence, 24 h; Potency, µM (series often up to 46.1 µM), inactives show top-dose activation, hits mostly activators; hit rate 0.31% among 410,000; AID 624171; further: % of control where 0% means no effect; nearly all actives have a fitted effect of over 65% in size
#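 Each well held 1000 AREc32 cells, which were incubated with compound for 24 hr at 37 deg C after overnight attachment, and ARE reporter activity was quantified by firefly luciferase luminescence.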
# * = called active by the depositor; ? = inconclusive; nt = no result given; [ ] = remark or other dose. The call rests on the fitted dose curve; in most records, active means well fitted curve in the direction sought with a large enough effect; inconclusive means small, poorly fitted or top-dose-only effect, or another doubt; inactive means no such curve, though single readings can be large; an effect the other way counts as inactive or inconclusive. Potency means the concentration at half of the fitted maximal effect.
SMILES,TGFb inhibitor,Nrf2 inh,A549 tox,HepG2 viability,Nrf2 activator
Cc1nn(-c2nc3ccccc3[nH]2)c(=O)c2ccccc12,-1%,1.3µM*,-4%,3.2µM*,-2%[9.22 µM]
CSc1ncc(Cl)c(C(=O)Nc2cccnc2)n1,0%,2%,-6%,2%,11µM*
CC(NC(=O)COC(=O)CSCc1ccccc1)c1ccccc1 (stereo unspecified),3%,3%,-3%,2%,0%
COc1cc(NC(=O)c2cccc(Br)c2)nc(OC)n1,-25%,6%,1%,-4%,14µM*
O=C(NC(=S)Nc1cccc2cccnc12)c1cccs1,-18%,6%,-3%,-18%,8.9µM*
COc1cc(NC(=O)Nc2nc(C(N)C(C)C)cs2)cc(OC)c1OC (stereo unspecified),-9%,nt,nt,-11%,17%
Cc1cc(C)n(-c2nc(NCCO)c3c4c(sc3n2)CCCC4)n1,?,nt,-16%,5%,2%
CC(N)=Nc1ccc([N+](=O)[O-])cc1,4%,0%,-2%,3%,0%
COc1cccc(-c2cc(C(=O)NCc3ccco3)no2)c1,16%,nt,-5%,-2%,1%
Cc1ccccc1N(CC(=O)N/N=C/c1ccc(Cl)cc1)C(=O)c1ccccc1,?,21µM*,?,-40%,1%
CCOc1ccc(CCN2C(=S)N([C@@H](CC(C)C)CN3CCCC3CN3C(=S)NC[C@@H]3CC(C)C)C[C@@H]2Cc2ccccc2)cc1 (stereo partly specified),-25%,-7%,-6%,-34%,1%
COC(=O)Cn1cc(C#N)c2ccccc21,?,10%,-6%,-12%,-1%
O=S(=O)(c1ccc2c(c1)nc(COc1ccc(Cl)cc1)n2CC1CCCO1)N1CCOCC1 (stereo unspecified),?,10µM*,-19%,-29%,2%
O=C(NCCC1CCCCN1S(=O)(=O)c1ccccc1)C(=O)NC1CCCC1 (stereo unspecified),?,3%,-5%,-2%,-1%
O=C(O)CSc1ccc2nnc(-c3cccnc3)n2n1,?,4%,3%,-6%,-1%
O=c1c2c([N+](=O)[O-])cc([N+](=O)[O-])cc2sn1-c1ccc(Br)cc1,0%,-20%,1%,-1%,1%
CCc1cc(C(=O)N2CCN(c3ccccc3OC)CC2)sc1C,-16%,-39%,-5%,2%,0%
Cc1sc2nc(C(C)C)nc(SCC(=O)NC3CC3)c2c1C,-13%,17%,0%,-50%,-1%
COc1ccc(C2c3ccc4ccccc4c3Oc3ncn(CCCO)c(=N)c32)cc1OC (stereo unspecified),11µM*,-15%,-23%,-120%,4%
Oc1[nH]c2ccccc2c1N=Nc1ccccn1,-15%,?,-10%,-19%,?
Cc1ccc(C(=O)Nc2ccc(F)cc2)cc1S(=O)(=O)N1CCCCCC1,?,?,-14%,-12%,-2%
COc1cc(NC(=O)CCCSc2nc(-c3ccco3)cc(C(F)(F)F)n2)cc(OC)c1OC,?,?,-29%,-15%,5%
Cn1c(SCC(=O)Nc2ccccc2)nc2ccccc2c1=O,-9%,21µM*,0%,-13%,0%[9.22 µM]
NC(COCc1ccccc1)c1csc(Nc2ncccn2)n1 (stereo unspecified),0%,nt,nt,-1%,2%
O=C(C1CCC(Cn2c(=S)[nH]c3ccccc3c2=O)CC1)N1CCN(c2ccccn2)CC1 (stereo unspecified),-17%,18µM*,?,-2%,0%
SMILES,TGFb inhibitor,Nrf2 inh,A549 tox,HepG2 viability,Nrf2 activator
COc1cccc(NC(=O)Cn2c(CCC(=O)O)ccc2-c2ccc(C)cc2)c1,?,-29%,0%,16µM*,1%
COC(=O)C1=C(C)N(Cc2ccccc2)C(=NCc2ccccc2)N[C@H]1c1cccc(C(F)(F)F)c1,?,-11%,-11%,14µM*,-4%
Oc1cccc2cc(Nc3ccccc3)cnc12,3.5µM*,nt,nt,0%,-1%
O=C(CS(=O)(=O)c1nc(-c2ccc(Cl)cc2)cn1-c1ccccc1)Nc1cccc(Cl)c1,10µM*,?,?,-33%,6%
COc1ccc(NC(=O)c2nn(C)c3c2CSc2ccc(C)cc2-3)cc1OC,-27%,nt,0%,11µM*,0%
Cc1cc(C)n(-c2ccc(C(=O)Nc3cc(S(=O)(=O)N(C)C)ccc3Cl)cc2)n1,-19%,18µM*,1%,-8%,-1%
COc1ccc(-c2n[nH]c(C)c2-c2cnn(-c3ccccc3)c2)c(O)c1,13µM*,-14%,-27%,-48%,4%
CC1CCCCN1C(=O)COC(=O)CSc1ccc(C(N)=O)cc1[N+](=O)[O-] (stereo unspecified),16%,9%,-7%,12%,1%
Cc1ccc(OCCOc2cccc(Br)c2)c([N+](=O)[O-])n1,0%,?,-6%,2%,6%
CCN(c1ccccc1)S(=O)(=O)c1ccc(C(=O)Nc2nnc(CSC)o2)cc1,-2%,12µM*,?,-2%,1%
O=C(NC(NC(=S)Nc1c(Cl)cccc1Cl)C(Cl)(Cl)Cl)c1cccc([N+](=O)[O-])c1 (stereo unspecified),-101%,16µM*,?,-61%,5%
COc1ccc(/C=C/C(=O)c2ccc(O)cc2)cc1COc1ccc(F)cc1,?,-10%,-8%,16µM*,0%
COc1ccc(C2C(O)C(c3c[nH]c4ccccc34)=NN2C(=O)CCl)cc1 (stereo unspecified),2.2µM*,6%,-13%,4µM*,?
COC(=O)Cn1c(C)c(/C=C/c2cc[n+](C)cc2)c2ccccc21,82%,-6%,-23%,-4%,4%
Cc1ccc(C(=O)NNC(=S)NC(=O)c2ccccc2)cc1,-27%,16µM*,?,-18%,4%
CCCCN(C)C(=O)CSc1c2c(nc3ccc(Cl)cc13)CCCC2,?,?,-16%,-31%,?
Cc1ccc(S(=O)(=O)N2CCN(c3ccc([N+](=O)[O-])cn3)CC2)cc1,1%,13%,-8%,-7%,0%
COc1ccc(/C=N/Nc2snc(SC)c2C#N)cc1OC,27%,?,-7%,2%,10%
COc1cc(OC)c(S(=O)(=O)NCc2cccnc2)cc1NC(C)=O,-20%,7%,0%,-19%,-1%
CC1=NN(c2nc3ccccc3[nH]2)C(=O)/C1=C/N(C)C,8%,18µM*,-3%,1.6µM*,0%
Cc1ccc(S(N)(=O)=O)cc1NC(=O)/C=C/c1cccs1,10%,nt,-5%,11%,13µM*
Cc1csc2nc(NC(=O)c3ccccc3)sc(=O)c12,-5%,?,-1%,9%,3.2µM*
COc1ccccc1/C=C1\SC(=O)N(CCC(=O)N2CCCCC2CCO)C1=O (stereo unspecified),1%,-6%,-11%,-5%,13%
CC(C)Cn1c([N+](=O)[O-])nc2c1c(=O)[nH]c(=O)n2C,?,-15%,?,11µM*,?

# Compound activity (PubChem)
